Source: PubChem BioAssay
Results filed as inconclusive are left out. For part of these data: Potency and affinity values are given separately. The source made the active and inactive calls. Unless noted, how the calls were made is not given here.

Tests used:
[1] = blockers of polyQ-driven CASP3 activation – cell-based (AID 1583); conditions: polyglutamine-induced caspase-3 activation, cell assay; stronger effect = higher value;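 tested at 10 µM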
[2] = yeast 75Q aggregation reduction – 75Q-TubU reporter (AID 1593); conditions: Yeast 75Q polyglutamine aggregation reporter
[3] = restoration of touch response, mutant HTT neurons – whole organism, C. elegans mechanosensory neurons, N-terminal huntingtin (AID 1599); conditions: C. elegans polyQ-huntingtin mechanosensory neurons, stronger effect = higher value
[4] = blockers of cytochrome c efflux from mitochondria – biochemical, purified mitochondria (AID 1603); conditions: stronger effect = lower value;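 further: mouse liver mitochondria challenged with calcium chloride; signal normalized to the plate average as 100%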
[5] = polyglutamine aggregate formation blockers (AID 1604); conditions: polyglutamine-induced protein aggregation inhibition assay; stronger effect = higher value; tested at 2.5 µM
[6] = glutamate transport activators, MN-1 cells, MN-1 cell line (AID 1612); conditions: MN-1 motor neuron cells, stronger effect = higher value;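 further: tested at 1 µM final; 0% = mean of DMSO vehicle wells on each plate; positive means more glutamate uptake than control and negative means less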
[7] = 75Q-TubH aggregate inhibition, S. cerevisiae, yeast (AID 1616); conditions: S. cerevisiae 75Q-TubH polyglutamine aggregation suppression; stronger effect = higher value
[8] = compounds altering viability of human ES cells (AID 493140); conditions: human embryonic stem cell survival screen; stronger effect = higher value;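 further: cells exposed to compounds for four days before counting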
[9] = target: ATP-dependent translocase ABCB1 (Homo sapiens) (UniProt P08183); test: P-glycoprotein substrate transport blockade – cell-based (AID 377; in the data active means fluorescence slope change above about 50%); conditions: MDR1-expressing cells, fluorescent substrate accumulation slope; stronger effect = higher value; concentration not given here
Chain of ATP-dependent translocase ABCB1 (Homo sapiens) (P08183 whole entry, looked up): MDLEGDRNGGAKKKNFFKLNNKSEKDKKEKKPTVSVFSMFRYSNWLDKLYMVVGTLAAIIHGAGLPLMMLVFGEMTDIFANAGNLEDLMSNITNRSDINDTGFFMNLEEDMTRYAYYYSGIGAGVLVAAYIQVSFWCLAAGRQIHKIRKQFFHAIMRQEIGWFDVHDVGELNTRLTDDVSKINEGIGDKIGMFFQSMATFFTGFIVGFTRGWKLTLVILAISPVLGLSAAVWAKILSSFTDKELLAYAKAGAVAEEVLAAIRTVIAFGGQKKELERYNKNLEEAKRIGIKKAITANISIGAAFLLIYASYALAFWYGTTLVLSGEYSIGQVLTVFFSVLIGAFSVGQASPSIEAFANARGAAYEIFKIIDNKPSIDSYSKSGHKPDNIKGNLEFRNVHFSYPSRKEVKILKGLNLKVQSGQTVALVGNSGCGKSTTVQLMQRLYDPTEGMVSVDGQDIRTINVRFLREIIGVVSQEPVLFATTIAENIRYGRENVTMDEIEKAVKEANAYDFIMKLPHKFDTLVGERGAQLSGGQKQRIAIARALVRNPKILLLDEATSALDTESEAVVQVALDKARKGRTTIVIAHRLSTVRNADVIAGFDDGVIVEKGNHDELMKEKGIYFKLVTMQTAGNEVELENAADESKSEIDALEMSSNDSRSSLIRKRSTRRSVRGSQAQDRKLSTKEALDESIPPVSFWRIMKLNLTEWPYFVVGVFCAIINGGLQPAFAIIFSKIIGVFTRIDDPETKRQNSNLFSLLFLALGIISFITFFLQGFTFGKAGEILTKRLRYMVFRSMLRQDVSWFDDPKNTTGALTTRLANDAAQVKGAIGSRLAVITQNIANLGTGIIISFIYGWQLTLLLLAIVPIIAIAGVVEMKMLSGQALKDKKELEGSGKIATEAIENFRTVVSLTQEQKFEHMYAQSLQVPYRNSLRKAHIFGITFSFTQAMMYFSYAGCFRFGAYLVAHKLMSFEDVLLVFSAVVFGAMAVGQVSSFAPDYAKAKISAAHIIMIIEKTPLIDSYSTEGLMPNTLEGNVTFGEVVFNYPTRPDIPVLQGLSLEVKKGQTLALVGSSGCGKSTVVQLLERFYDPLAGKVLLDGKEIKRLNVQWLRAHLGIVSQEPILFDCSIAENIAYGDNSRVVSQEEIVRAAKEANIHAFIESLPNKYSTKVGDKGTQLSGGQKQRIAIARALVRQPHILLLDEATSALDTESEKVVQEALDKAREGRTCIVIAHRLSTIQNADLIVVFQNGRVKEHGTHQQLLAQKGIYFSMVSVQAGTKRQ

[10] = compounds altering circadian rhythm period length – cell-based, LOPAC library, luminescence reporter (AID 2774); conditions: circadian reporter cells, at 7 µM, actives lie on both sides;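 further: values are relative to mean of DMSO wells on each plate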

| SMILES | inhibition [1] | score [2] | rescue above control [3] | cytochrome c release ratio [4] | inhibition of aggregation [5] | glutamate uptake change [6] | aggregation suppression score [7] | survival [8] | fluorescence slope change [9] | period change [10] |
| --- | --- | --- | --- | --- | --- | --- | --- | --- | --- | --- |
| CCN(CC)C(C)CN1c2ccccc2Sc2ccccc21 (centres undefined) | -20.5% | 1.11 | -4.48 | 0.98 | 54.5% | 47.6% | 1.19 | 4.08 (inactive) | – | – |
| CCCC(C(=O)OCCN(CC)CC)(c1ccccc1)c1ccccc1 | -4.65% | 1.32 | -2.09 | 2.6 | 77% | 0.18% | 1.25 | 3.58 (inactive) | 180% (active) | -0.035 h (inactive) |
| O=C(OCC(O)CO)c1ccccc1Nc1ccnc2cc(Cl)ccc12 (centres undefined) | 18.5% | 1.22 | -8.14 | 1.02 | 23.8% | 4.05% | 0.893 | 17.9 (inactive) | 88.6% (active) | – |
| CCN(CC)CCOC(=O)C(c1ccccc1)C1CCCCC1 (centres undefined) | 14.6% | 1.92 | 0.94 | 1.03 | 6.35% | 1.54% | 1.17 | 3.67 (inactive) | 89.7% (active) | – |
| Clc1ccc(C(c2ccccc2Cl)C(Cl)Cl)cc1 (centres undefined) | 21% | -3.35 | 0 | 3.7 | 72.2% | -9.79% | -1.87 | – | 7.7% (inactive) | -0.13 h (inactive) |
| CC(C)COCC(CN(Cc1ccccc1)c1ccccc1)N1CCCC1 (centres undefined) | 7.56% | 1.17 | 1.23 | 0.32 | 23.6% | 12.6% | 1.08 | 5.92 (inactive) | 131% (active) | 0.04 h (inactive) |
| Oc1ccc(Cl)c2cccnc12 | 19.1% | -0.02 | -0.67 | 0.81 | 63.5% | 42.4% | 0.0533 | – | – | – |
| Cc1oncc1C(=O)Nc1ccc(C(F)(F)F)cc1 | -21.8% | 0.42 | -2.16 | 1.42 | 51% | 8.42% | 0.133 | 6.08 (inactive) | 12.9% (inactive) | 0.35 h (inactive) |
| Nc1nc(=S)c2[nH]cnc2[nH]1 | 7.19% | 1.07 | -10.2 | 0.96 | 83.1% | -1.16% | 1.86 | – | – | – |
| Nc1ccc(N=Nc2ccccc2)c(N)n1 | 8.8% | 1.35 | -1.41 | 0.66 | 65.5% | -9.75% | 1.49 | 4 (inactive) | – | – |
| CSc1ccc2c(c1)C(N1CCN(C)CC1)Cc1ccccc1S2 (centres undefined) | 7.11% | 0.84 | 0 | 4.27 | 80.6% | 5.12% | 1.18 | 1.5 (inactive) | – | 0.085 h (inactive) |
| Cc1nc2sccn2c(=O)c1CCN1CCC(=C(c2ccc(F)cc2)c2ccc(F)cc2)CC1 | -6.39% | 1.46 | 0 | 0.36 | 7.32% | 29.6% | 1.39 | – | – | 0.08 h (inactive) |
| O=C(OCc1ccccc1)c1ccccc1 | 4.26% | 0.45 | 0.5 | 1.04 | 74% | 36% | 0.363 | – | – | – |
| C1CCC(C(CC2CCCCN2)C2CCCCC2)CC1 (centres undefined) | 57.7% | 0.35 | -18 | 1.56 | 83.1% | -10.9% | 0.885 | 6 (inactive) | 352% (active) | – |
| CC1=CC(=O)c2ccccc2C1=O | 56.7% | -0.01 | -12.4 | 1.17 | 53.5% | -13.7% | 0.00728 | 2.42 (inactive) | 81.2% (active) | – |
| CN1CCN(CCCN2c3ccccc3Sc3ccc(Cl)cc32)CC1 | 88.9% | 1.36 | 0 | 2.91 | 74.6% | 0% | 1.34 | 1.75 (inactive) | 65.3% (active) | 0.055 h (inactive) |
| Clc1ccccc1C(c1ccccc1)(c1ccccc1)n1ccnc1 | 60.7% | 0.26 | -7 | 4.6 | 41.7% | -22.9% | 0.0931 | 29.8 (inactive) | 67.9% (active) | 0.01 h (inactive) |
| CC(CN(C)C)CN1c2ccccc2CCc2ccccc21 (centres undefined) | 11.6% | 1.5 | -11.6 | 0.94 | 23.8% | 14.6% | 1.32 | 2.17 (inactive) | 61.2% (active) | -0.085 h (inactive) |
| CC(Cc1cccc(C(F)(F)F)c1)NCCOC(=O)c1ccccc1 (centres undefined) | 15% | 1.42 | 0 | 1.02 | 40.9% | 15.6% | 1.08 | 2.5 (inactive) | 69.3% (active) | – |
| CC1CCC(NC(=O)N(CCCl)N=O)CC1 (centres undefined) | 13.6% | 0.02 | -12.6 | 1.01 | 26.4% | -7.99% | 0.0109 | – | 10.9% (inactive) | – |
| NC(=NCCCCCCN=C(N)/N=C(\N)Nc1ccc(Cl)cc1)/N=C(\N)Nc1ccc(Cl)cc1 | 66.8% | 0.16 | 0 | 12.9 | 79.3% | -13.4% | 0.0711 | 3.17 (inactive) | 250% (active) | – |
| CN1CCN2c3ccccc3Cc3ccccc3C2C1 (centres undefined) | -9.95% | 1.13 | 36.1 | 0.7 | 60.7% | 12.1% | 1.3 | 11.2 (inactive) | 67.1% (active) | 0.145 h (inactive) |
| COC(=O)Nc1nc2ccc(Sc3ccccc3)cc2[nH]1 | 20.4% | 0.64 | -1.52 | 0.87 | 6.35% | -41.7% | 0.129 | 0.833 (inactive) | 52.1% (active) | – |
| COC(=O)[C@H]1[C@H]2C[C@@H]3c4[nH]c5cc(OC)ccc5c4CCN3C[C@H]2C[C@@H](OC(=O)c2cc(OC)c(OC)c(OC)c2)[C@@H]1OC | -42.7% | 1.16 | -12.7 | 1.46 | 63.2% | 4.63% | 1.07 | 6.17 (inactive) | 51.8% (active) | 0.165 h (inactive) |
| Cc1cc(N)c2ccccc2[n+]1CCCCCCCCCC[n+]1c(C)cc(N)c2ccccc21 | -13.3% | 0.06 | -0.23 | 6.78 | 43.1% | 12.9% | 0.0487 | 0.167 (inactive) | 97.9% (active) | 0.12 h (inactive) |
| CCCCC(CC)CN1CN(CC(CC)CCCC)CC(C)(N)C1 (centres undefined) | 22.5% | 0.11 | 0 | 0.41 | 1.83% | 2.82% | 0.306 | 6.83 (inactive) | 61.9% (active) | – |
| COc1ccc(CCN2CCC(Nc3nc4ccccc4n3Cc3ccc(F)cc3)CC2)cc1 | 17.9% | 1.54 | 0 | 0.61 | -3.03% | 31.2% | 1.26 | 1.58 (inactive) | 189% (active) | – |
| CC(C)(C)CC(C)(C)c1ccc(O)c(Cc2ccc(Cl)cc2Cl)c1 | 42% | -0.61 | -2.34 | 0.8 | 71.9% | -22.5% | 0.498 | – | – | – |
